Screens from PubChem BioAssay.
The entries come from a sample that favours hits as a whole.
Methyltransferases = Primary Screen for Target Class Profiling of Small Molecule Inhibitors of Methyltransferases; AID 1745853, 2022; 25,000 tested, 3.9% active; calls only at 40 µM; purified enzyme, MTase-Glo SAH luminescence; active compounds read low; call rule not given here
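Each enzyme was reacted with SAM and its substrate, with compounds tested once at 40 uM; SAH formed was read by MTase-Glo luminescence.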
Of the large screens only hits and unclear results are named; the others gave an inactive call; ! = not active in a repeat.

Cc1ccc(CNC(=O)C2(C)Cn3nc(C(=O)NCc4ccccn4)cc3C(=O)N2C)cc1 (stereo not drawn)	none
O=S(=O)(Cc1cccc(Cl)c1)NCCc1noc(-c2ccccc2)n1	none
Cc1c(C)c(NCC(=O)N(C)C2CCN(Cc3ccc(C(N)=O)cc3)CC2)c(C)c(C)c1N	none
CNC(=O)c1cc(C2CC2)nc2onc(C3CCCN(C(=O)c4ccccc4OC)C3)c12 (stereo not drawn)	none
NCC(CNc1nc(Nc2cccc(NC(=O)N3CCCC3)c2)ncc1I)C(=O)c1cccs1 (stereo not drawn)	Methyltransferases active
C#CCNC(=O)C1CCc2nnc(-c3ccc(Cl)cc3Cl)n21 (stereo not drawn)	none
CN1CCN(Cc2nnc(C(=O)N3CCC[C@@H]3c3ccc(Br)cc3)n2Cc2ccccc2)CC1	none
COc1cc(NC(=O)Cn2nc3n(Cc4ccccc4)c(=O)c4ccccc4n3c2=O)cc(OC)c1	none
Cn1c(=O)n(C)c2cc(S(=O)(=O)N3CCN(C4CCCCC4)CC3)ccc21	Methyltransferases active
CSCCC(=O)N1CCc2c(ncnc2N2CCOCC2)C1	none
Cn1c(=O)c2[nH]cnc2n(C)c1=O	none
CCN1CCN(Cc2ccc(NC(=O)Nc3ccc(Oc4cc(NC)ncn4)cc3)cc2C(F)(F)F)CC1	Methyltransferases active
CCOc1ccc(CCN2C(=O)c3cc4ccccc4n3CC2(C)C(=O)NCCC(C)C)cc1 (stereo not drawn)	none
CCOC(=O)c1ccc(NC(=O)N2CCn3c(C)ccc3C2CC)cc1 (stereo not drawn)	none
O=C(NCc1ccc(Oc2ccccc2)cc1)c1nc(-c2cc(Br)c(O)c(Br)c2)no1	Methyltransferases active
CC1(C)CCC(CN2CCN(c3ccc(C(=O)NS(=O)(=O)c4ccc(NCC5CCOCC5)c([N+](=O)[O-])c4)c(Oc4cnc5[nH]ccc5c4)c3)CC2)=C(c2ccc(Cl)cc2)C1	Methyltransferases active
CC(C)(C)c1cc2n(n1)CC(C)(C(=O)NC1CCCCC1)N(Cc1cccc(Cl)c1)C2=O (stereo not drawn)	none
Cc1nnc(-c2cc(-c3cnn(C)c3)ccn2)n1-c1ccccc1	none
CC1=CC(=O)[C@@]2(C(C)C)C[C@@H]12	Methyltransferases active
COc1c2c(c(C)c3c1C(=O)OC3)OC1(C)CC(O)C34OC(OC)(OC3(C)C)C(O)CC4(C)C1C2 (stereo not drawn)	none
CCNC(=O)NC1(CCOC)CCN(C(=O)c2ccoc2)CC1	none
C/C(=N\N=C(N)N)c1cc(NC(=O)CCCCCCCCC(=O)Nc2cc(/C(C)=N/N=C(N)N)cc(/C(C)=N/N=C(N)N)c2)cc(/C(C)=N/N=C(N)N)c1	Methyltransferases active
CN1CCN(Cc2ccc(NC(=O)Cc3ccc(Oc4cc(NC(=O)C5CC5)ncn4)cc3)cc2C(F)(F)F)CC1	Methyltransferases active
O=C(Nc1ccnc(NC(=O)C2CC2)c1)c1c(Cl)cccc1Cl	none
O=c1[nH]c2ccc(S(=O)(=O)N(CCO)CCO)cc2[nH]1	none
Cc1ccc(S(=O)(=O)Cc2nc(-c3ccc(C(=O)NCc4cccnc4)cc3)oc2C)cc1	none
COc1ccc(-c2cc(C(O)C3CCCCN3)c3ccccc3n2)cc1 (stereo not drawn)	none
CC(C)OCCCNC(=O)CNC(=O)C1(C)Cn2c(cc3ccccc32)C(=O)N1C (stereo not drawn)	none
CCC(C)C1NC(=O)C2C(C)CCN2C(=O)C(CC(O)CO)OC(=O)CCNC(=O)C(C)N(C)C(=O)C(C(C)C)N(C)C1=O (stereo not drawn)	none
COc1ccccc1-c1cccc(CN2CCC(NC(C)=O)CC2)c1	none
COc1c2c(c(C)c3c1C(=O)OC3)O[C@@]1(C)C[C@@H](O)[C@]34O[C@](OC)(CC[C@]3(C)[C@H]1C2)OC4(C)C	none
CC(C)n1nc(-c2ccc3oc(N)nc3c2)c2c(N)ncnc21	none
CC(C)Cn1c(=O)c2ccc(C(=O)NC3CCCC3)cc2n2c(=O)n(CC(=O)c3ccccc3)nc12	none
O=C(Nc1cccc(F)c1)N1CCn2cccc2C1Cc1ccccc1 (stereo not drawn)	none
COc1ccc(N(C(=O)c2ccccc2OC)S(=O)(=O)c2ccc3c(c2)n(C)c(=O)n3C)cc1	none
COc1ccc(C(=O)N2CC[C@H](c3nnc(-c4ccccc4)o3)C2)cc1	none
CCOCCCNC(=O)CCc1nnc2n(Cc3ccc(Cl)cc3)c(=O)c3ccccc3n12	none
CCCCNC(=O)c1cc2n(n1)CC(C)(C(=O)NCc1ccccc1)N(C)C2=O (stereo not drawn)	none
O=C(c1cccc(OC2CN(C3CCSCC3)C2)c1)N1CCCC1	none
COC(=O)c1ncn2c1C(=O)N(Cc1ccccc1F)C(C)(C(=O)NC1CCCC1)C2 (stereo not drawn)	none
COc1ccc(OC)c(S(=O)(=O)N2CCc3nc(-c4ccccc4)[nH]c3C2)c1	none
COc1cc(/C=C/C(=O)O[C@H]2[C@H](O)[C@@H](CO)O[C@@]2(CO)O[C@H]2O[C@H](CO)[C@@H](O)[C@H](O)[C@H]2O)ccc1O	none
CCOc1ccccc1NC(=O)N1Cc2c(sc3c2CCCC3)-n2cccc2C1c1ccccc1 (stereo not drawn)	none
CN1C(=O)c2cc(C(=O)N3CCN(c4ccc(F)cc4)CC3)nn2CC1(C)C(=O)NC1CCCC1 (stereo not drawn)	none
CC1CC(=O)C2C(O)(C1)CC(O)C13OC1c1c(O)cccc1C(=O)C23O (stereo not drawn)	none
O=C1c2ccccc2C(=O)c2cc(S(=O)(=O)N(CCO)CCO)ccc21	Methyltransferases active
CNC(=O)[C@@H]1CN(C(=O)CCc2cccc(OC)c2)C[C@H]1c1nc(C)no1	none
COc1cc2c(cc1OC)N1C(=O)C[C@]34C=CCN5CC[C@@H]2[C@@H](CC3)[C@]514	Methyltransferases active
Cc1nnc2n1CCC(N(C)C(=O)NCCc1ccccc1)CC2 (stereo not drawn)	none
COCCCN1C(=O)CSc2c(c3ccccc3n2C)C1C(=O)NCc1ccccc1OC (stereo not drawn)	none
Cc1ccc(C(N)=O)cc1Nc1nccc(-c2cn(C(C)C)c3cnccc23)n1	Methyltransferases active
COc1ccc(CC(=O)NC2CCN(C(=O)c3ccc(-c4cccs4)cc3)CC2)cc1	none
COc1ccc(-c2nc3ccccc3[nH]2)cc1	Methyltransferases active
COc1cccc(N2C(=O)CSc3c(c4ccccc4n3C)C2C(=O)NCc2ccccc2)c1 (stereo not drawn)	none
CCC(C)NC(=O)Cn1nc2n(CC(C)C)c(=O)c3ccc(C(=O)NC(C)C)cc3n2c1=O (stereo not drawn)	none
COc1cc(CC(=O)O)ccc1O	none
CCN1CCN(c2nc3c(-c4cccc(F)c4)nnn3c3ccc(Cl)cc23)CC1	none
CN1CCCN(C(=O)c2ccccc2F)c2ccccc21	none
O=C(CCc1nnc2n(Cc3ccc(Cl)cc3)c(=O)c3ccccc3n12)N1CCC(N2CCCCC2)CC1	Methyltransferases active
Cc1ccc(CNC(=O)CCc2nnc3n(Cc4ccc(Cl)cc4)c(=O)c4ccccc4n23)cc1	none
CC(=O)N(C1CC1)C1CCOC2(CCN(C(=O)c3sc(C)nc3C)CC2)C1 (stereo not drawn)	none
CC1CCN(S(=O)(=O)c2ccc3c(ccn3CC(=O)NCc3ccccc3Cl)c2)CC1	none
Cc1cccc(NC(=O)N2CCn3cccc3C2Cc2ccccc2)c1 (stereo not drawn)	none
